Test results as given in PubChem BioAssay (EPA / NIEHS).
Results filed as inconclusive are left out. The source made the active and inactive calls. Rule for the calls: active = hit-call score of the fitted dose curve at least 0.9, where 1 is the maximum; inconclusive = response in the unintended direction; inactive = score below 0.9.

Each compound was assayed on ABC Transporter (ABCB1), ABCB1 (gene 5243) (assay: CLD_ABCB1_24hr: CellzDirect (CLD) Gene Expression Assay for ABC Transporter (ABCB1) at 24 hours (AID 2283684)).
Protocol: CLD_24hr is a cell-based, multiplexed-readout assay that uses hepatocyte, a human liver primary cell, with measurements taken at 24 hours after chemical dosing in a 96-well plate.CLD_ABCB1_24hr is one of 16 assay component(s) measured or calculated from the CLD_24hr assay. It is designed to make measurements of mRNA induction, a form of inducible reporter, as detected with chemiluminescence signals by Quantitative Nuclease Protection Assay (qNPA) technology.Data from the assay component CLD_ABCB1_24hr was analyzed at the endpoint, CLD_ABCB1_24hr, in the positive analysis fitting direction relative to DMSO as the negative control and baseline of activity. Using a type of inducible reporter, gain-of-signal activity can be used to understand changes in the reporter gene as they relate to the gene ABCB1. Furthermore, this assay endpoint can be referred to as a primary readout. To generalize the intended target to other relatable targets, this assay endpoint is annotated to the transporter intended target family, where subfamily is ABC transporter.
Human hepatocyte cultures were treated daily for two consecutive days with fresh dosing solutions containing appropriate concentrations of the 320 ToxCast chemicals (chemical identities were blinded to CellzDirect and other ToxCast collaborators), vehicle control (0.2% DMSO), and positive control inducers as summarized in Table 1. Due to the large number of treatment groups and chemicals examined, the ToxCast chemicals were divided into two groups (spanning two independent cultures of hepatocytes from separate donor preparations (Hu778: ToxCast plates 1 and 2; Hu776: ToxCast plates 3 and 4). Each preparation of human hepatocyte cultures was treated with respective vehicle control, medium only control, set of six positive controls/reference chemicals for the five hepatic receptor pathways, and a subset of eight of the ToxCast chemicals (indoxacarb, pyrithiobac-sodium, norflurazon, cyhalofop-butyl, methomyl, thiram, acetochlor, and propiconazole). These replicate data, coupled with internal replicates designed within the blinded ToxCast chemical library, provided additional data to evaluate interindividual differences between hepatocyte preparations and their potential impact on chemical profiles.Cell morphology and integrity were evaluated using phase-contrast microscopy as an indicator of hepatocyte cell health (Tyson & Green, 1987). Cultures for each treatment group (i.e., media, vehicle [0.2% DMSO], positive control inducers [multiple concentrations], and the ToxCast chemicals [multiple concentrations]) were observed and cell morphology was assessed relative to vehicle control cultures at each harvest time point (0, 6, 24, or 48 h). […] Images were evaluated at the conclusion of the study to assess changes in cell integrity and account for the effects of chemical exposure on uncharacteristic changes in concentration-dependent gene expression profiles. The results from these determinations of apparent cytotoxicity were annotated (yes/no) alongside the corresponding qNPA data for reference.At the conclusion of each treatment period, hepatocyte cultures (96-well) were washed with 1 volume of HBSS, lysed by addition of 25 ul ArrayPlate lysis buffer (HTG, Tucson, AZ), and 70 ul/well of Denaturation Oil, denatured by incubation at 95C for 10 min, and frozen at approximately -70C until analysis by nuclease protection assay (qNPA) (Roberts et al., 2007). For qNPA analysis, cell lysates were thawed at 50C for approximately 30 min, qNPA probes were added, and samples were incubated at 95C for 10 min to begin the detection process by denaturing the target RNA, dissociating the duplexes and secondary structure hybridization. At the conclusion of the hybridization period, S1 nuclease reagent was added to each sample to digest all nonprotected nucleotides at 50C for 60-90 min. […]

Question: How did the outcome turn out when `COC(=O)c1c(C(F)F)nc(C(F)(F)F)c(C2=NCCS2)c1CC(C)C` was run?
Answer: inactive

Question: Which outcome does the source give for `N#CN=C1SCCN1Cc1ccc(Cl)nc1` here?
Answer: inactive

Question: `Nc1c(Cl)c(Cl)nc(C(=O)O)c1Cl` was tested. Which outcome did it give?
Answer: inactive

Question: Which outcome does the source give for `CCCCOCN(C(=O)CCl)c1c(CC)cccc1CC` here?
Answer: inactive

Question: `CC1(C)C(C(=O)OC(C#N)c2cccc(Oc3ccccc3)c2)C1(C)C` (stereo not given) was tested. Which outcome did it give?
Answer: inactive

Question: For `CSC(=O)c1c(C(F)F)nc(C(F)(F)F)c(C(=O)SC)c1CC(C)C`, which outcome is on record?
Answer: inactive

Question: Which outcome does the source give for `O=P(O)(O)CCCl` here?
Answer: inactive

Question: With `CS(=O)(=O)c1cc(C(F)(F)F)ccc1C(=O)c1cnoc1C1CC1` as the compound, how does the outcome read?
Answer: inactive

Question: With `CC1(C)CCC(=Cc2ccc(Cl)cc2)C1(O)Cn1cncn1` (stereo not given) as the compound, how does the outcome read?
Answer: inactive

Question: `CCOc1nc(C(Cl)(Cl)Cl)ns1` was tested. Which outcome did it give?
Answer: inactive

Question: Which outcome does the source give for `CNC(=O)Oc1cccc2ccccc12` here?
Answer: inactive

Question: How did the outcome turn out when `O=c1n(Cl)c(=O)n(Cl)c(=O)n1Cl` was run?
Answer: inactive

Question: Which outcome does the source give for `COCC(=O)N(c1c(C)cccc1C)C(C)C(=O)OC` (stereo not given) here?
Answer: inactive

Question: `COc1ccc(-c2ccccc2)cc1NNC(=O)OC(C)C` was tested. Which outcome did it give?
Answer: inactive

Question: With `CC(C)Oc1cccc(NC(=O)c2ccccc2C(F)(F)F)c1` as the compound, how does the outcome read?
Answer: inactive

Question: With `C=CCOC(=O)C(C)(C)OC(=O)c1cc(-n2c(=O)cc(C(F)(F)F)n(C)c2=O)ccc1Cl` as the compound, how does the outcome read?
Answer: inactive

Question: How did the outcome turn out when `Cc1cnc(C2=NC(C)(C(C)C)C(=O)N2)c(C(=O)O)c1` (stereo not given) was run?
Answer: inactive

Question: With `CCOc1nc(F)cc2nc(S(=O)(=O)Nc3c(Cl)cccc3Cl)nn12` as the compound, how does the outcome read?
Answer: inactive

Question: For `CC(C)(C)C(=O)C(Oc1ccc(Cl)cc1)n1cncn1` (stereo not given), which outcome is on record?
Answer: inactive

Question: With `CN=C=S` as the compound, how does the outcome read?
Answer: inactive

Question: With `CCCCC(C#N)(Cn1cncn1)c1ccc(Cl)cc1` (stereo not given) as the compound, how does the outcome read?
Answer: inactive

Question: For `COc1cc(Cl)c(OC)cc1Cl`, which outcome is on record?
Answer: inactive

Question: How did the outcome turn out when `CCNP(=S)(OC)O/C(C)=C/C(=O)OC(C)C` (stereo not given) was run?
Answer: inactive

Question: For `N#Cc1c(Cl)cccc1Cl`, which outcome is on record?
Answer: inactive

Question: Which outcome does the source give for `CCOP(=S)(OCC)Oc1nc(Cl)n(C(C)C)n1` here?
Answer: inactive

Question: `CCCC(=NOCC)C1=C(O)CC(CC(C)SCC)CC1=O` (stereo not given) was tested. Which outcome did it give?
Answer: inactive

Question: With `COC(=O)N(C(=O)N1CO[C@@]2(C(=O)OC)Cc3cc(Cl)ccc3C2=N1)c1ccc(OC(F)(F)F)cc1` as the compound, how does the outcome read?
Answer: inactive

Question: How did the outcome turn out when `CC(C)N1C(=O)N(c2ccccc2)CSC1=NC(C)(C)C` was run?
Answer: inactive

Question: How did the outcome turn out when `CCNC(=O)NC(=O)C(C#N)=NOC` was run?
Answer: inactive

Question: For `CC(C)NC(=O)N1CC(=O)N(c2cc(Cl)cc(Cl)c2)C1=O`, which outcome is on record?
Answer: inactive

Question: `COC(=O)NS(=O)(=O)c1ccc(N)cc1` was tested. Which outcome did it give?
Answer: inactive

Question: Which outcome does the source give for `Clc1nc(Cl)nc(Nc2ccccc2Cl)n1` here?
Answer: inactive

Question: Which outcome does the source give for `CC1(C)C(C=C(Cl)Cl)C1C(=O)OC(C#N)c1cccc(Oc2ccccc2)c1` (stereo not given) here?
Answer: inactive

Question: Which outcome does the source give for `O=C(Nc1ccccc1-c1ccc(Cl)cc1)c1cccnc1Cl` here?
Answer: inactive

Question: Which outcome does the source give for `O=C(O)c1c(Cl)ccc2cc(Cl)cnc12` here?
Answer: inactive

Question: How did the outcome turn out when `Clc1cccc(C(Cl)(Cl)Cl)n1` was run?
Answer: inactive

Question: `CCSC(=O)N1CCCCCC1` was tested. Which outcome did it give?
Answer: inactive

Question: Which outcome does the source give for `Cn1c(-c2ccccc2)cc(-c2ccccc2)[n+]1C` here?
Answer: inactive

Question: With `CCOc1cc(C(C)(C)C)ccc1C1COC(c2c(F)cccc2F)=N1` (stereo not given) as the compound, how does the outcome read?
Answer: inactive

Question: `COP(=S)(OC)Oc1ccc([N+](=O)[O-])c(C)c1` was tested. Which outcome did it give?
Answer: inactive
